This note sets out measurements from PubChem BioAssay (NCI).

The panel holds about 83,000 compounds, 20% with a hit somewhere; the sample as a whole holds those more often.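 Cell lines were cultured in 96-well plates, exposed to a single compound concentration, and assessed for percent growth 48 hours later.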 A number with no mark means an inactive call. Calls of active or inactive are those of the source. Rule for the calls: active = growth percent below 10; inactive = the rest.

The subject of one assay is UACC-62 melanoma. Put plainly: NCI-60 one-dose screen, 48 h (100 = growth as untreated, 0 = no growth, -100 = all killed). Conditions: 10 µM unless noted.
`N#Cc1c(-c2ccccc2Cl)cc(-c2c[nH]c3ccccc23)[nH]c1=O`: the growth was 50.3%.
As to `CN1CCN(/C(=N\c2sc(-c3ccccc3)nc2-c2ccccc2)c2ccccc2)CC1`, the growth is 75.7%.
Take `COc1ccc(-c2cc(C(=O)NCc3ccccc3)nn2-c2ccc(S(C)(=O)=O)cc2)cc1OC`: the growth is 111%.
Same read-out and setting: under `O=C(COc1ccc(NC(=O)Nc2ccc(Cl)c(Cl)c2)cc1)N=Nc1c(O)[nH]c2ccc(Cl)cc12` stands -33.1% (active).
As to `C=C1CC[C@@H]2[C@]3(C)COC(c4cn(-c5ccccc5)nc4-c4ccccc4)O[C@@H]3CC[C@@]2(C)[C@@H]1C/C=C1/C(=O)OC[C@H]1O` (stereo partly specified), the growth was -93.8% (active).
Regarding `CC(=O)Nc1cccc(-c2nc3cc(-c4ccc(O)cc4)ccc3n2C)c1`, the growth is 15.7%.
The same measure, in the same setting: the figure for `O=C(/C=C/c1ccc(-c2ccccc2)cc1)c1nc2ccccc2n1Cc1ccc(F)cc1` is 38.2%; for `Cc1cc2nc3c4ccccc4n(CCNCCN(C)C)c3nc2cc1C` it is -87.8% (active).
With `c1ccc(-c2csc(Nc3cccc(Nc4nc(-c5ccccc5)cs4)c3)n2)cc1`, the growth is 50.3%.
For the compound `O=C(N/N=C/c1ccc(-c2ccc(O)cc2)s1)c1[nH]c2ccc(Br)cc2c1-c1ccccc1`, the growth is -13.1% (active).
Still for that read-out and setting: the figure for `COCOc1cc2c(=O)c(C)c(C(=O)N[C@@H](Cc3ccccc3)C(O)C(=O)NCc3ccccc3)oc2cc1OC` (stereo partly specified) is -14.8% (active); for `COc1cc2oc(-c3cccc(C(=O)Nc4ccc(Cl)cc4)c3)cc(=O)c2c(OCCNC(=O)[C@@H](N)CCC(=O)O)c1OC` it is 100%; for `Cn1cc(-c2nc(N)nnc2-c2c[nH]c3ccc(Br)cc23)c2cccnc21` it is 53.9%.
Same read-out and setting: the figure for `O=C1c2c(c3c4cc(F)ccc4oc3c3[nH]c4ccc(Br)cc4c23)C(=O)N1O` is 18.6%.
Same read-out and setting: the figure for `CCCCNC(=S)Nc1ccc(OCc2nc3ccccc3[nH]2)cc1` is 38.2%; for `COc1cc(-c2ccc(/C=N/NC(=O)c3[nH]c4ccc(Br)cc4c3-c3ccccc3)s2)cc(OC)c1OC` it is 84.5%.
For `C=C1CC[C@@H]2[C@]3(C)COC(c4cn[nH]c4-c4ccc(C)cc4)O[C@@H]3CC[C@@]2(C)[C@@H]1C/C=C1/C(=O)OCC1O` (stereo partly specified), the growth is -31.3% (active).
As to `COc1cc2c(c(OC)c1OC)C(=O)CC(c1cccc(NC(=O)c3cc(N)ccc3Cl)c1)O2` (stereo unspecified), the growth is 61.7%.
With `COc1cc2c(c(OC)c1OC)C(=O)CC(c1cccc(NC(=O)c3cccc(NC(=O)[C@H](C)NC(=O)OC(C)(C)C)c3)c1)O2` (stereo partly specified), the growth is 39.7%.
As for `C=C1CCC2C3(C)COC(c4cc(F)cc(F)c4)OC3CCC2(C)C1CC(O)C1=CCOC1=O` (stereo unspecified), the growth is 68.8%.
Turning to `O=C(/C=C/c1ccc(O)c(O)c1)NC1CCOC1O` (stereo unspecified), the growth was 104%.
As for `C/C(=N\N=C1/C(=O)Nc2ccc(Cl)cc21)c1ccc2c(c1)Nc1ccccc1S2`, the growth is 13.5%.
Regarding `CC(C)CCNC(=O)N/C(N)=N/c1nc2ccccc2s1`, the growth was 59.2%.
With `OCNc1ccc(-n2cnc3cc(-c4ccc(O)cc4)ccc32)cc1C(F)(F)F`, the growth is 33.5%.
Consider `C=C1CCC2C3(C)COC(c4ccc(F)cc4)OC3CCC2(C)C1C/C=C1/C(=O)OCC1O` (stereo unspecified), for which the growth was -8.34% (active).
For the compound `O=c1[nH]n(C(=S)N/N=C/c2ccccc2Cl)c(=O)c2ccccc12`, the growth is -65.4% (active).
`N#Cc1c(-c2cccc(Cl)c2Cl)cc(-c2ccc3ccccc3c2)[nH]c1=O`: the growth is 76.2%.
`Clc1cccc(Cl)c1/C=C/c1cc(/C=C/c2ccc(Br)cc2)c2ccccc2n1`: the growth is 83.5%.
`CC(C)c1ccc2c(N)c(C(=O)Nc3ccc(C(F)(F)F)cn3)sc2n1`: the growth was 69.7%.
On the same count and under the same terms, under `CCN(CC)C(=O)N/C(N)=N/c1nc2ccccc2s1` stands 43.7%.
With `O=C(COc1ccc(NC(=O)Nc2ccc(Cl)c(Cl)c2)cc1)N=Nc1c(O)[nH]c2ccc([N+](=O)[O-])cc12`, the growth was 85.6%.
Regarding `Cc1cc2c(cc1Cl)C(=O)/C(=C/c1ccc(F)cc1)O2`, the growth is 76.6%.
On the same count and under the same terms, under `CCCCOc1ccc(NC(=O)c2sc3nc(C)ccc3c2N)cc1` stands 40%.
Same read-out and setting: the figure for `O=C1Nc2cc(Cl)ccc2/C1=C/c1cccc(OCc2ccccn2)c1` is 5.17% (active); for `NS(=O)(=O)c1ccc(N=Nc2c(O)n(CC(=O)Nc3ccccc3Cl)c3ccccc23)cc1` it is 19.7%; for `O=C(Nc1cccc(-n2cnc3cc(-c4ccc(O)cc4)ccc32)c1)C1CC1` it is 38.5%.
Take `C=C1CC[C@@H]2[C@]3(C)COC(c4cn[nH]c4-c4ccc(OC)cc4)O[C@@H]3CC[C@@]2(C)[C@@H]1C/C=C1/C(=O)OCC1O` (stereo partly specified): the growth was -75.2% (active).
Still for that read-out and setting: under `CC(=O)Nc1ccc(-c2cn(-c3cccc(C(=O)Nc4ccc(N5CCN(C)CC5)cc4)c3)nn2)cn1` stands 114%.

Another assay concerns SK-MEL-28 melanoma. The description is as above. The note with it: 10 µM unless noted.
Consider `N#Cc1c(-c2ccccc2Cl)cc(-c2c[nH]c3ccccc23)[nH]c1=O`, for which the growth was 65.3%.
On to `CN1CCN(/C(=N\c2sc(-c3ccccc3)nc2-c2ccccc2)c2ccccc2)CC1`, for which the growth is 57.7%.
Still for that read-out and setting: the figure for `COc1ccc(-c2cc(C(=O)NCc3ccccc3)nn2-c2ccc(S(C)(=O)=O)cc2)cc1OC` is 134%.
With `O=C(COc1ccc(NC(=O)Nc2ccc(Cl)c(Cl)c2)cc1)N=Nc1c(O)[nH]c2ccc(Cl)cc12`, the growth is -81.4% (active).
On to `C=C1CC[C@@H]2[C@]3(C)COC(c4cn(-c5ccccc5)nc4-c4ccccc4)O[C@@H]3CC[C@@]2(C)[C@@H]1C/C=C1/C(=O)OC[C@H]1O` (stereo partly specified), for which the growth was -84.2% (active).
Consider `CC(=O)Nc1cccc(-c2nc3cc(-c4ccc(O)cc4)ccc3n2C)c1`, for which the growth was 27.3%.
Take `O=C(/C=C/c1ccc(-c2ccccc2)cc1)c1nc2ccccc2n1Cc1ccc(F)cc1`: the growth is 28.4%.
Regarding `Cc1cc2nc3c4ccccc4n(CCNCCN(C)C)c3nc2cc1C`, the growth is -68.4% (active).
On the same count and under the same terms, under `c1ccc(-c2csc(Nc3cccc(Nc4nc(-c5ccccc5)cs4)c3)n2)cc1` stands 60.9%; under `O=C(N/N=C/c1ccc(-c2ccc(O)cc2)s1)c1[nH]c2ccc(Br)cc2c1-c1ccccc1`, 1.23% (active); under `COCOc1cc2c(=O)c(C)c(C(=O)N[C@@H](Cc3ccccc3)C(O)C(=O)NCc3ccccc3)oc2cc1OC` (stereo partly specified), 38.9%.
With `COc1cc2oc(-c3cccc(C(=O)Nc4ccc(Cl)cc4)c3)cc(=O)c2c(OCCNC(=O)[C@@H](N)CCC(=O)O)c1OC`, the growth is 78.8%.
For `Cn1cc(-c2nc(N)nnc2-c2c[nH]c3ccc(Br)cc23)c2cccnc21`, the growth was 59.9%.
On the same count and under the same terms, the figure for `O=C1c2c(c3c4cc(F)ccc4oc3c3[nH]c4ccc(Br)cc4c23)C(=O)N1O` is 43.6%.
Same read-out and setting: the figure for `CCCCNC(=S)Nc1ccc(OCc2nc3ccccc3[nH]2)cc1` is 88.2%.
For `COc1cc(-c2ccc(/C=N/NC(=O)c3[nH]c4ccc(Br)cc4c3-c3ccccc3)s2)cc(OC)c1OC`, the growth was 84.1%.
Regarding `C=C1CC[C@@H]2[C@]3(C)COC(c4cn[nH]c4-c4ccc(C)cc4)O[C@@H]3CC[C@@]2(C)[C@@H]1C/C=C1/C(=O)OCC1O` (stereo partly specified), the growth was 6.8% (active).
As to `COc1cc2c(c(OC)c1OC)C(=O)CC(c1cccc(NC(=O)c3cc(N)ccc3Cl)c1)O2` (stereo unspecified), the growth is 56.8%.
In the case of `COc1cc2c(c(OC)c1OC)C(=O)CC(c1cccc(NC(=O)c3cccc(NC(=O)[C@H](C)NC(=O)OC(C)(C)C)c3)c1)O2` (stereo partly specified), the growth is 85.6%.
As for `C=C1CCC2C3(C)COC(c4cc(F)cc(F)c4)OC3CCC2(C)C1CC(O)C1=CCOC1=O` (stereo unspecified), the growth was 46.7%.
The same measure, in the same setting: the figure for `O=C(/C=C/c1ccc(O)c(O)c1)NC1CCOC1O` (stereo unspecified) is 107%; for `C/C(=N\N=C1/C(=O)Nc2ccc(Cl)cc21)c1ccc2c(c1)Nc1ccccc1S2` it is -48.9% (active).
For `CC(C)CCNC(=O)N/C(N)=N/c1nc2ccccc2s1`, the growth was 81.3%.
On the same count and under the same terms, under `OCNc1ccc(-n2cnc3cc(-c4ccc(O)cc4)ccc32)cc1C(F)(F)F` stands 27.5%; under `C=C1CCC2C3(C)COC(c4ccc(F)cc4)OC3CCC2(C)C1C/C=C1/C(=O)OCC1O` (stereo unspecified), -70.3% (active).
Turning to `O=c1[nH]n(C(=S)N/N=C/c2ccccc2Cl)c(=O)c2ccccc12`, the growth was -26.3% (active).
The same measure, in the same setting: the figure for `N#Cc1c(-c2cccc(Cl)c2Cl)cc(-c2ccc3ccccc3c2)[nH]c1=O` is 92.8%; for `Clc1cccc(Cl)c1/C=C/c1cc(/C=C/c2ccc(Br)cc2)c2ccccc2n1` it is 104%; for `CC(C)c1ccc2c(N)c(C(=O)Nc3ccc(C(F)(F)F)cn3)sc2n1` it is 77.3%.
On the same count and under the same terms, under `CCN(CC)C(=O)N/C(N)=N/c1nc2ccccc2s1` stands 75.4%; under `O=C(COc1ccc(NC(=O)Nc2ccc(Cl)c(Cl)c2)cc1)N=Nc1c(O)[nH]c2ccc([N+](=O)[O-])cc12`, 57.6%.
On to `Cc1cc2c(cc1Cl)C(=O)/C(=C/c1ccc(F)cc1)O2`, for which the growth is 111%.
Same read-out and setting: under `CCCCOc1ccc(NC(=O)c2sc3nc(C)ccc3c2N)cc1` stands 50.7%; under `O=C1Nc2cc(Cl)ccc2/C1=C/c1cccc(OCc2ccccn2)c1`, 39.5%; under `NS(=O)(=O)c1ccc(N=Nc2c(O)n(CC(=O)Nc3ccccc3Cl)c3ccccc23)cc1`, 21.2%.
Turning to `O=C(Nc1cccc(-n2cnc3cc(-c4ccc(O)cc4)ccc32)c1)C1CC1`, the growth is 54.3%.
On the same count and under the same terms, under `C=C1CC[C@@H]2[C@]3(C)COC(c4cn[nH]c4-c4ccc(OC)cc4)O[C@@H]3CC[C@@]2(C)[C@@H]1C/C=C1/C(=O)OCC1O` (stereo partly specified) stands -52.2% (active).
As for `CC(=O)Nc1ccc(-c2cn(-c3cccc(C(=O)Nc4ccc(N5CCN(C)CC5)cc4)c3)nn2)cn1`, the growth is 101%.
